# Assay results from PubChem BioAssay AID894 (National Center for Advancing Translational Sciences (NCATS), 2007).
# Hit rate of the full screen: of about 150,000 compounds, about 6,500 (4.3%) were called active. Another 12% or so got no clear call; they are omitted. Calls follow the shape of the dose curve; as a rule, active = well fitted inhibition curve with a large enough effect (not every such curve was filed as active); inconclusive = small, poorly fitted or top-dose-only effect, or another doubt; inactive = no such curve, though single readings can be large or run the other way. This excerpt belongs to a sample that is enriched for actives.
# Target: 15-hydroxyprostaglandin dehydrogenase [NAD(+)] (Homo sapiens) (UniProt P15428)
# Assay: qHTS Assay for Inhibitors of HPGD (15-Hydroxyprostaglandin Dehydrogenase)
# Conditions: purified HPGD, NADH fluorescence kinetic, PGE2 substrate; activity change, negative = inhibition: hits give low values
# Summary of the method: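 NADH formation kinetics: reaction with 30 uM PGE2 and 1 mM NAD+ (final), 20 nM enzyme, Tris-HCl pH 8 with Tween 20, after 15 min compound preincubation at room temperature. Fluorescence change, last versus first of five reads.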
# % is scaled to controls: 0 for no effect and ±100 for the full control effect; potency is read from the fitted curve at half-maximal effect.
# 15-hydroxyprostaglandin dehydrogenase [NAD(+)] (Homo sapiens), sequence (P15428 whole entry, looked up): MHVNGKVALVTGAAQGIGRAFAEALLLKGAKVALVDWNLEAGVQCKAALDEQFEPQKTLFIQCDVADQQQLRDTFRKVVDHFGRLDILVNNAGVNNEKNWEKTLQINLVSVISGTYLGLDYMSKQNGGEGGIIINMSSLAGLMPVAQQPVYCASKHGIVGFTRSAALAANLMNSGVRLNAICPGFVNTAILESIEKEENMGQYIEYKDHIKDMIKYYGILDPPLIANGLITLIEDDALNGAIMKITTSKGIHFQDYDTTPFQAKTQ
Compound,"activity change, negative = inhibition",Potency
CCc1cccc(C)c1NC(=O)CSc1nnc(-c2ccco2)n1N,-10.6% (inactive),
CC(=O)N1CCN(C(=O)c2cccc(S(=O)(=O)Nc3ccc(C)cc3)c2)CC1,4.03% (inactive),
Cc1nnc(SCC(=O)Nn2cnnc2)s1,-0.465% (inactive),
CCC1=C/C(=C\c2ccc3c(c2)OCO3)C(=O)S1,,28.2 µM (active)
CC(=O)Nc1ccc(C(=O)OCC(=O)Nc2ccc([N+](=O)[O-])cc2C(F)(F)F)cc1,-4.2% (inactive),
Cc1ccc(C(=O)N2CCCC2)c(F)c1F,,10 µM (active)
CCc1ccc(NC(=O)C(C)OC(=O)/C=C/c2cccc([N+](=O)[O-])c2)cc1 (stereo not given),-2.79% (inactive),
CCOC(=O)c1c(C)[nH]c(C(=O)NCc2ccccc2OC)c1C,-7.72% (inactive),
COCCCNC(=S)NC(=O)c1ccccc1,-5.04% (inactive),
COc1cc(NC(=O)c2ccccc2NS(=O)(=O)c2ccc(Cl)s2)cc(OC)c1,-5.94% (inactive),
Cc1ccc2nc(SCc3nnc(-c4ccccc4[N+](=O)[O-])o3)c(C#N)cc2c1,,1 µM (active)
O=C(NCc1ccco1)c1ccc(CS(=O)(=O)Cc2ccc(F)cc2)o1,2.28% (inactive),
C=CCOc1ccc(/C=N/n2cncn2)cc1OC,-24.2% (inactive),
CCO/N=C(/C)c1c(O)cc(-c2ccccc2)n(-c2ccccc2)c1=O,-9.45% (inactive),
CCOc1c(Br)cc(/C=C2\C(=O)N(CCC#N)N=C2C)cc1OC,,5.01 µM (active)
CS(=O)(=O)N(Cc1ccccc1)c1ccc(C(=O)NN=C2CCCCCC2)cc1,-5.89% (inactive),
CSC(=S)N/N=C/c1c[nH]c2ccccc12,-6.73% (inactive),
CCCc1[nH]nc2c1C(C1CC=CCC1)C(C#N)=C(N)O2 (stereo not given),-1.94% (inactive),
O=C(Cc1cccs1)Nc1cccc(-c2nc3ccccc3[nH]2)c1,-8.46% (inactive),
O=C(CCc1ccccc1)Nc1nn[nH]n1,-9.52% (inactive),

Compound,"activity change, negative = inhibition",Potency
CC[C@H](C)[C@@H](NC(=O)O[C@@H]1C(=O)c2cc(OC)ccc2O[C@H]1c1cccc(OC)c1)C(=O)OC,-14.9% (inactive),
COc1cccc(-n2c(SCC(=O)NC3CCCCC3)nc3n[nH]c(C)c3c2=N)c1,,15.8 µM (active)
CCCSc1nc2c(c(=O)n(C)c(=O)n2C)n1Cc1ccc(C)cc1,-7.96% (inactive),
CCOC(=O)Cc1csc(SCC(=O)NC(C)C23CC4CC(CC(C4)C2)C3)n1 (stereo not given),-15.9% (inactive),
Cc1cccc(NC(=S)N(CCN(C)C)C(C)c2ccco2)c1 (stereo not given),-15.4% (inactive),
CSCCC(NC(=O)COc1ccccc1)C(=O)Nc1ccc(C)cc1 (stereo not given),-0.719% (inactive),
CC(C)(C)C1CCc2c(sc3nc(SCC(N)=O)nc(N)c23)C1 (stereo not given),,28.2 µM (active)
COc1ccc(C2CC(=O)n3c(nc4ccccc43)S2)cc1OC (stereo not given),-12.6% (inactive),
C=CCNCCCCOc1ccccc1,-5.77% (inactive),
N#CC1=C(N)Oc2cc(O)ccc2C1C1CCCCC1 (stereo not given),-8.6% (inactive),
CCOC(=O)c1c(C)[nH]c(C)c1C(=O)CSc1nc(N)cc(N)n1,-1% (inactive),
Cc1ccc(C(=O)NC2CCN(C(=O)N3CCOCC3)CC2)cc1,-4.3% (inactive),
CC(=O)Nc1ccc(S(=O)(=O)NC2(C(F)(F)F)C(=O)Nc3c2c(=O)[nH]c(=O)n3Cc2ccccc2)cc1 (stereo not given),,17.8 µM (active)
O=C(NCc1ccco1)C1(c2ccc(Cl)cc2)CCCC1,-8.03% (inactive),
c1ccc(CSc2nnc(-c3ccco3)n2Cc2ccccc2)cc1,-25.4% (inactive),
O=c1cc(CSc2ccccn2)nc(N2CCN(c3ccccc3)CC2)[nH]1,-4.21% (inactive),
COc1ccc(C(=O)CSc2nnc(NC(=O)C3CC(=O)N(c4cccc(OC)c4)C3)s2)cc1 (stereo not given),-4.45% (inactive),
COC(=O)c1cn(-c2ccccc2)nc1-c1cccnc1,-1.05% (inactive),
Cc1nnc(SCC(=O)N2CCOCC2)[nH]c1=O,-12.2% (inactive),
C[C@H]1Cc2c(-c3ccccc3)nc3c(c2CO1)CN(S(=O)(=O)c1ccc(Cl)c2nonc12)CC3,-7.2% (inactive),
